From PubChem BioAssay (NCATS) come the findings set out here.

Where “and” joins values, the source holds several entries; their conditions need not be identical. Identical values can stand only once. Inconclusive results are not listed. A number with no mark means an inactive call. Calls of active or inactive are those of the source. Calls come from the whole dose curve; as a rule, active = well fitted cell-killing curve with a large enough effect; inconclusive = small, poorly fitted or top-dose-only effect, or effect the other way; inactive = flat fitted curve, though single readings scatter.
% is set by controls: 0 for no effect and ±100 for the full control effect; potency is the fitted concentration of half-maximal effect.

A short description of this assay: qHTS assay for cell viability of HEK293 cells (AID 743288). Note: nearly all actives have a fitted effect of over 50% in size. Particulars: ATP luminescence (CellTiter-Glo), 18 h; max response: stronger effect = lower value. The source says:
National Center for Advancing Translational Sciences [NCATS]
NIH Chemical Genomics Center [NCGC]
U.S. Environmental Protection Agency [EPA]
National Institutes of Environmental Health Sciences [NIEHS]
National Toxicology Program [NTP]
U.S. Food and Drug Administration [FDA]
The CellTiter-Glo Luminescent Cell Viability Assay (Promega, Madison, WI) is a homogeneous method to determine the number of viable cells in culture based on quantitation of the ATP present, which signals the presence of metabolically active cells. This cell viability assay was used to screen environmental chemicals in the Hek293 cell line.
Tox21 Assay Protocol Summary:
Cell viability after compound treatment was measured using a luciferase-coupled ATP quantitation assay (CellTiter-Glo viability assay, Promega, Madison, WI) in parental HEK293 cells. Total intracellular ATP content corresponds to the number of metabolically competent cells after compound treatment. The cells were dispensed at 2,000 cells/5 uL/well in 1,536-well white/solid bottom assay plates using a Flying Reagent Dispenser (Aurora Discovery, San Diego, CA). The cells were incubated a minimum of 5 h at 37 C, followed by the addition of 23 nL of compounds dissolved in DMSO, positive controls or DMSO only using a pintool work station (Kalypsys, San Diego, CA). The assay plates were incubated for 18 h at 37 C, followed by the addition of 5 uL/well of CellTiter-Glo reagent. After 30 min incubation at room temperature, the luminescence intensity of the plates was measured using a ViewLux plate reader (PerkinElmer, Shelton, CT).
For orientation: In qHTS, concentration-response curves come from the screen itself.
In the case of `CC(=O)N[C@@H](CS)C(=O)O`, the max response was -3.84%.
Turning to `O=C(O)c1cc(O)c2c(c1)C(=O)c1cccc(O)c1C2=O`, the max response was -22.9%.
Same read-out and setting: the figure for `O=c1[nH]cnc2c1ncn2[C@H]1CC[C@@H](CO)O1` is -8.26% and -9.92%; for `O=C(O)Cc1cccc2ccccc12` it is 1.25% and 0.847%.
Turning to `CC1=C(/C=C/C(C)=C/C=C/C(C)=C/C(=O)Nc2ccc(O)cc2)C(C)(C)CCC1`, the Potency is 50.1 µM (active).
Regarding `O=C(O)c1cc(-c2ccccc2)nc2ccccc12`, the max response is -15%.
Same read-out and setting: with `O=C1NC(=O)C(c2ccccc2)(c2ccccc2)N1` the figure was 6.32% and -2.27% and 1.15%; with `CC(=O)c1ccc(S(=O)(=O)NC(=O)NC2CCCCC2)cc1`, 4.87% and -10.8%; with `CCn1cc(C(=O)O)c(=O)c2ccc(C)nc21`, 1.7% and -2.87%.
The same measure, in the same setting: the figure for `O=c1c(O)c(-c2ccc(O)cc2)oc2cc(O)cc(O)c12` is 3.99% and -0.18%; for `O=c1cc(-c2ccc(O)cc2)oc2cc(O)cc(O)c12` it is -29.2% and -22.7%.
Regarding `CCCNC(=O)NS(=O)(=O)c1ccc(Cl)cc1`, the max response was 3.46% and -2.3%.
Same read-out and setting: the figure for `O=c1c(-c2ccc(O)cc2)coc2cc(O)ccc12` is -7.57% and -12.8%; for `CC(C)OC(=O)C(C)(C)Oc1ccc(C(=O)c2ccc(Cl)cc2)cc1` it is -17.2%.
As for `CC(=O)O[C@]1(C(C)=O)CC[C@H]2[C@@H]3C=C(Cl)C4=CC(=O)[C@@H]5C[C@@H]5[C@]4(C)[C@H]3CC[C@@]21C`, the max response was -22.8%.
As for `CN(C)CCC(c1ccccc1)c1ccccn1` (centres undefined), the max response was 2.94%.
Same read-out and setting: the figure for `CCCCC1C(=O)N(c2ccccc2)N(c2ccccc2)C1=O` is -8.44% and -3.31%.
Consider `CC/C(=C(\c1ccccc1)c1ccc(OCCN(C)C)cc1)c1ccccc1`, for which the Potency is 70.8 µM (active).
As to `O=c1cc(-c2ccccc2)oc2cc(O)cc(O)c12`, the max response was -14.1%.
